The text below walks through data of the supplement of paper PMC6555819.

The test system of the first assay is PPARg:RXRa DBDmut IVT, anti-RXR (DBD mutation: RXRa K156A/R161A, NR concentration 270 nM, RXRa partner concentration 90 nM). The experiment in a line: PBM binding z-score (relative to random genomic background probes); higher = stronger binding; sequences stand for … in GC…GCGATTGACAGCGTAGAATGAAGG
An outline of the steps: (§1)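 Custom Agilent 4×180K protein-binding microarrays carried double-stranded probes, each with a 34-nt variable region. These regions held direct-repeat seeds, single-nucleotide variants, half-site ablations and random human genomic background sequences. Ligand-free nuclear receptor dimers were incubated on the arrays for 1 h, antibodies against each partner (one per run) detected binding, and scanned fluorescence was regression-normalized. Binding z-scores take the random background probes as reference.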
The sequence CCGACTGGGGCATAAGGTTACTATAAGCCAGCCC had a PBM binding z-score of 2.65.

Sequence CTCGAAAGGTCGGTTGAGGTGAGTACACGGATAA came in with a PBM binding z-score of 0.186.

The sequence AATACAGGGTCACTATGCCAGAGTAGGTACGAAT registered a PBM binding z-score of 3.26.

Take TAGCCTAGGTCAGATCGGGCCTGTATACGCTATA: the PBM binding z-score is 0.244.

As for TATACAGGGTCAAAGGCCAGGGTACGAATGTCGA, the PBM binding z-score was 2.06.

With TCTAGTTGGTCACGGAGGTCACACTCGACGGGTA, the PBM binding z-score was 2.74.

AGTTAAAGTTCACTAGGTAACGTAAGATTCAGCT yielded a PBM binding z-score of 2.6.

The sequence CCTTACGGGTCACTGACAGGTTATACCATTTGGA yielded a PBM binding z-score of 3.69.

Sequence ACCGAAAGGTCGTGAGGTGAGTATACAGAAAGGC displayed a PBM binding z-score of 0.638.

Consider CGTCCAAGGTGAAGGTCAGTGAAAGAGACTCGAA, for which the PBM binding z-score came out at 1.92.

ATCTCTAGGTAGGACTCAGTTCAGTGAAGAACGC returned a PBM binding z-score of 0.406.

On to ACTATTAGTTGAGACGACGGCAACCGATAGGTTG, for which the PBM binding z-score is -0.317.

For ATCACTAGGTAAGACTCAGTTCAGTGAAGAACGC, the PBM binding z-score worked out at 3.04.

In the case of TCATATAGGTAAATGCTAGGTGTAAGTCCGATCT, the PBM binding z-score came to 3.8.

Consider CTCGAAAGGTCGTGCTCAGGTGGGTATACCAAAC, for which the PBM binding z-score stood at 0.456.

For AGAATGAGCTTATTAAGATCAGGGAATTGCGGTC, the PBM binding z-score was -0.544.

For TCTCGGAGGACACGACAGGTCAGAGCTCGACATC, the PBM binding z-score turned out to be 0.919.

Sequence TCTTGTAGATCAGGCAGGTTAAGAAAGCCTGAGT displayed a PBM binding z-score of 1.29.

Sequence GATACAGGGTCAGCTAGAGGCCAAAGTATGGAAA displayed a PBM binding z-score of 1.15.

In turn, CCTATTAGTTGACCATAAGGGTAACCGAAGCTCG yielded a PBM binding z-score of 0.609.

ATCTCTAGGTAAAGATAGTTCAGTGGATGCAAAT yielded a PBM binding z-score of 1.85.

Sequence CAGCCTAGGTCAGTGCCAGTATAGGAGGAACGTT had a PBM binding z-score of 1.7.

As to CGAACTAGGTCATTGACAGGACAGAGAATAGTAA, the PBM binding z-score came to 8.

Take CGCACGAGGGCATGAGTTGATAGCAAATGCCGAT: the PBM binding z-score came to 1.88.

ACAGACAGGTGAGTGAAGATAACTCAGCTGGACG gave a PBM binding z-score of 0.148.

For the sequence GCGACTGGGGCATCCGCAGGTTACCATAACTTAA, the PBM binding z-score is 3.8.

Take ACTAGCAGGCCAAGTGTGGGTCACTCAAACAAAG: the PBM binding z-score worked out at 2.05.

With GATACAGGGTCAAGGCGAGAGTACGCGTATTGAT, the PBM binding z-score is 2.65.

As to ACAGACAGGTGAGTAAAGGTAACTCAGCTGGACG, the PBM binding z-score worked out at 0.353.

As for ACTAGTTGGTCAGCTGAGGTCACCCACAATTCGG, the PBM binding z-score is 1.12.

Consider CCGAGTGGGGCAAGGTTACCATAACGCACAGCCA, for which the PBM binding z-score worked out at 1.75.

Regarding CAAACTAGGTCAAGAGGTCAAAATCCGCTTCCCG, the PBM binding z-score was found to be 7.82.

CCGACTTGGGCATAAGGTTACCATAAGCCAGCCC returned a PBM binding z-score of -0.117.

Regarding CGTTACGGGTCACTGACAGGTTATAGCATTTGGA, the PBM binding z-score came to 3.65.

With CGAGCTAGGTCATCCAGGACAGTGAATACATTGA, the PBM binding z-score was found to be 3.44.

On to CCTAGTTGGTCAAGTTCACACACGCTATAGGTAC, for which the PBM binding z-score amounted to 1.95.

As to CGTCCAAGGTCATAGGAGGTCAGTGTAGACAGAT, the PBM binding z-score is 3.65.

In the case of CCTAGTTGGTCAGCAGGTCACACACCGGATATGA, the PBM binding z-score was found to be 1.7.

As for CGTCCAAGGCCAGCAGGTCAGTGAAAGCGACGTG, the PBM binding z-score came to 0.153.

As for TCTATTATTTGATTAGGGCAACCGAAACAGCGGA, the PBM binding z-score is 2.19.

For the next assay, the system named is PPARg:RXRa IVT, anti-PPARg (NR concentration 270 nM, RXRa partner concentration 90 nM). Described as above. Summed up:
as §1
CCGACTGGGGCATAAGGTTACTATAAGCCAGCCC: the PBM binding z-score came to 3.13.

Take CTCGAAAGGTCGGTTGAGGTGAGTACACGGATAA: the PBM binding z-score came out at 0.928.

Regarding AATACAGGGTCACTATGCCAGAGTAGGTACGAAT, the PBM binding z-score amounted to 4.74.

TAGCCTAGGTCAGATCGGGCCTGTATACGCTATA gave a PBM binding z-score of 1.36.

On to TATACAGGGTCAAAGGCCAGGGTACGAATGTCGA, for which the PBM binding z-score is 4.98.

For TCTAGTTGGTCACGGAGGTCACACTCGACGGGTA, the PBM binding z-score stood at 4.57.

AGTTAAAGTTCACTAGGTAACGTAAGATTCAGCT registered a PBM binding z-score of 4.69.

Consider CCTTACGGGTCACTGACAGGTTATACCATTTGGA, for which the PBM binding z-score is 3.72.

Sequence ACCGAAAGGTCGTGAGGTGAGTATACAGAAAGGC gave a PBM binding z-score of 2.23.

For the sequence CGTCCAAGGTGAAGGTCAGTGAAAGAGACTCGAA, the PBM binding z-score came to 2.94.

In turn, ATCTCTAGGTAGGACTCAGTTCAGTGAAGAACGC gave a PBM binding z-score of 0.852.

With ACTATTAGTTGAGACGACGGCAACCGATAGGTTG, the PBM binding z-score was -0.0579.

Consider ATCACTAGGTAAGACTCAGTTCAGTGAAGAACGC, for which the PBM binding z-score worked out at 2.02.

TCATATAGGTAAATGCTAGGTGTAAGTCCGATCT: the PBM binding z-score came out at 1.94.

The sequence CTCGAAAGGTCGTGCTCAGGTGGGTATACCAAAC had a PBM binding z-score of 1.65.

Regarding AGAATGAGCTTATTAAGATCAGGGAATTGCGGTC, the PBM binding z-score is -0.262.

For the sequence TCTCGGAGGACACGACAGGTCAGAGCTCGACATC, the PBM binding z-score worked out at 0.745.

Sequence TCTTGTAGATCAGGCAGGTTAAGAAAGCCTGAGT came in with a PBM binding z-score of -0.151.

In turn, GATACAGGGTCAGCTAGAGGCCAAAGTATGGAAA came in with a PBM binding z-score of 2.73.

Regarding CCTATTAGTTGACCATAAGGGTAACCGAAGCTCG, the PBM binding z-score was found to be 0.727.

On to ATCTCTAGGTAAAGATAGTTCAGTGGATGCAAAT, for which the PBM binding z-score worked out at 1.54.

As to CAGCCTAGGTCAGTGCCAGTATAGGAGGAACGTT, the PBM binding z-score turned out to be 1.05.

CGAACTAGGTCATTGACAGGACAGAGAATAGTAA: the PBM binding z-score came to 8.14.

CGCACGAGGGCATGAGTTGATAGCAAATGCCGAT: the PBM binding z-score was 1.02.

As for ACAGACAGGTGAGTGAAGATAACTCAGCTGGACG, the PBM binding z-score stood at 0.126.

Sequence GCGACTGGGGCATCCGCAGGTTACCATAACTTAA showed a PBM binding z-score of 3.27.

On to ACTAGCAGGCCAAGTGTGGGTCACTCAAACAAAG, for which the PBM binding z-score is 2.79.

With GATACAGGGTCAAGGCGAGAGTACGCGTATTGAT, the PBM binding z-score is 3.72.

For ACAGACAGGTGAGTAAAGGTAACTCAGCTGGACG, the PBM binding z-score came to 1.07.

For ACTAGTTGGTCAGCTGAGGTCACCCACAATTCGG, the PBM binding z-score was determined as 2.73.

Sequence CCGAGTGGGGCAAGGTTACCATAACGCACAGCCA gave a PBM binding z-score of 3.14.

As to CAAACTAGGTCAAGAGGTCAAAATCCGCTTCCCG, the PBM binding z-score is 8.13.

Regarding CCGACTTGGGCATAAGGTTACCATAAGCCAGCCC, the PBM binding z-score was -0.425.

In turn, CGTTACGGGTCACTGACAGGTTATAGCATTTGGA had a PBM binding z-score of 3.74.

For the sequence CGAGCTAGGTCATCCAGGACAGTGAATACATTGA, the PBM binding z-score was 3.06.

The sequence CCTAGTTGGTCAAGTTCACACACGCTATAGGTAC showed a PBM binding z-score of 1.82.

CGTCCAAGGTCATAGGAGGTCAGTGTAGACAGAT: the PBM binding z-score came to 4.6.

As to CCTAGTTGGTCAGCAGGTCACACACCGGATATGA, the PBM binding z-score amounted to 2.95.

As to CGTCCAAGGCCAGCAGGTCAGTGAAAGCGACGTG, the PBM binding z-score was -0.0441.

In the case of TCTATTATTTGATTAGGGCAACCGAAACAGCGGA, the PBM binding z-score was 1.39.
